The structures appear in SMILES notation. About 14,000 (4.5%) of roughly 310,000 compounds showed an effect of 50% or more. Effects have a minus sign here. This is one part of a sample in which strong results are shown more often than they occur.
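Further: peak tail current of the secondary pulse compared with the same well before compound.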

Sequence of human ether-à-go-go-related gene (hERG) potassium channel (Q12809 whole entry, looked up): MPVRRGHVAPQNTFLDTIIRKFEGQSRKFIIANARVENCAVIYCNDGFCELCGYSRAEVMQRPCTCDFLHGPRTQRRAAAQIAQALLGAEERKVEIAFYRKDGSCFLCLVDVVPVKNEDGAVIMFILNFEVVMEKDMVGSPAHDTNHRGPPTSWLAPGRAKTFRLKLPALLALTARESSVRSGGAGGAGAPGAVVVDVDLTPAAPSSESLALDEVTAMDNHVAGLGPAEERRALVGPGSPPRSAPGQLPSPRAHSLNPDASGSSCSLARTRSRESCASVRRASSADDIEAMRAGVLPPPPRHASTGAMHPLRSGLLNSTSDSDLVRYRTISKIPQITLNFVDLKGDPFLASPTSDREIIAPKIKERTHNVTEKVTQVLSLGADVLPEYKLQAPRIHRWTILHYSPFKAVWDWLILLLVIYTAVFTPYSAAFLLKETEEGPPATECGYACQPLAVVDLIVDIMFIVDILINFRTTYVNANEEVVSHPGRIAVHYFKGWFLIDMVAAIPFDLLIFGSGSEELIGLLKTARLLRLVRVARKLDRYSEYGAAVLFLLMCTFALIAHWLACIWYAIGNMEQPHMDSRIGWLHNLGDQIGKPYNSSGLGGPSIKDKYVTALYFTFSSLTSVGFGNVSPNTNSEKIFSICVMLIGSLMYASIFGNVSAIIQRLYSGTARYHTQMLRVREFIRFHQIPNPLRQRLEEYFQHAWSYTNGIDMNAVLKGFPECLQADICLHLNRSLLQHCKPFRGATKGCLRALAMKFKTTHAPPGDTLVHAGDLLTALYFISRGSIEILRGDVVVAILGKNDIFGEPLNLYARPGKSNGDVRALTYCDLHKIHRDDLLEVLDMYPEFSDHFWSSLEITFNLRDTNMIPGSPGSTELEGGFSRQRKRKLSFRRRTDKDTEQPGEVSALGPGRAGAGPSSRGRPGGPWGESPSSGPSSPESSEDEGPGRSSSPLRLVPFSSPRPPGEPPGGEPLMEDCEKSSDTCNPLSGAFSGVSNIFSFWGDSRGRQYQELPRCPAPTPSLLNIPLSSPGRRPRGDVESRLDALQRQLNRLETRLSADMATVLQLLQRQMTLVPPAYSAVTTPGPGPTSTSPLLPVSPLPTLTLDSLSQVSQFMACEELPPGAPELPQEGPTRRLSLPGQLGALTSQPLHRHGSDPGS

The assay concerns the target human ether-à-go-go-related gene (hERG) potassium channel (human, UniProt Q12809). Description: primary screen, population patch clamp on CHO cells stably expressing hERG; higher = less effect of the substance.
`Oc1ccc(N2CCN(c3ccnc4cc(Cl)ccc34)CC2)cc1`: the “hERG current change (%, negative = inhibition) at 10uM” value is -22.7%.
To `Cc1cccc2c1N(C)C(=O)C2=O` belongs 17.1%.
To `Cc1[nH]c2ccccc2c1CN1CCN(c2ccccn2)CC1` belongs -52.7%; to `COCCNC(=O)CNC(=S)N(CCCN1CCOCC1)Cc1cccs1`, 14.1%.
With `Cc1cc(C(=O)Nc2ccccn2)cs1` the figure was 3.35%; with `COC(=O)CSc1nnc(-c2ccoc2C)n1-c1ccc(C)cc1`, -37%.
As to `Cn1c(=O)n(C)c2cc(S(=O)(=O)O)ccc21`, the “hERG current change (%, negative = inhibition) at 10uM” value is 4.49%.
With `C=CCCC(=O)NC1CC(C)(C)Cc2c1cnn2-c1ccc(OC)cc1` (centres unmarked) the figure was -46%.
With `Br.CN1CCc2cc(O)c(O)cc2C(c2ccccc2)C1` (centres unmarked) the figure was -13.6%; with `O=C(CC1S/C(=N/N=C/c2cccs2)NC1=O)Nc1ccc(Cl)cc1` (centres unmarked), -3.86%; with `CC1CCN(Cc2nc(-c3ccc(Cl)cc3)no2)CC1`, 8.57%.
To `COc1ccccc1NS(=O)(=O)c1cccc(NC(=O)c2ccc3ccccc3n2)c1` belongs 3.05%.
As to `Cc1ccc(-c2nnc(SCC(=O)Nc3ccc(S(=O)(=O)N4CCCCCC4)cc3)o2)cc1`, the “hERG current change (%, negative = inhibition) at 10uM” value was -7.29%.
To `CSCCC(NC(=O)c1ccc([N+](=O)[O-])cc1Cl)C(=O)OCC(=O)NCC(F)(F)F` (centres unmarked) belongs -16.7%; to `CCCc1[nH]nc2c1C(c1ccc(OC)c(Cn3nnc4ccccc43)c1)C(C#N)=C(N)O2` (centres unmarked), -29.1%.
With `CCS(=O)(=O)Nc1cccc(C2=NN(S(C)(=O)=O)C(c3cccs3)C2)c1` (centres unmarked) the figure was -11.1%; with `Cc1ccccc1Cn1cc(S(=O)(=O)CC(=O)N2CCCCC2)c2ccccc21`, 7.27%; with `O=C(NCc1ccccc1)C(c1ccc(F)cc1)N(Cc1ccco1)C(=O)c1ccccn1` (centres unmarked), -24.4%.
Take `COCCCN(Cc1ccco1)C(=O)Cn1ncc2c(=O)oc3ccc(C)cc3c21`: the “hERG current change (%, negative = inhibition) at 10uM” value was -49.6%.
With `CCN(CC(=O)Nc1cccc(OC)c1)C(=O)c1cccc(S(=O)(=O)N2CCc3ccccc32)c1` the figure was -1.63%; with `COc1ccc(C)cc1NS(=O)(=O)c1ccc2c(c1)oc(=O)n2C`, 16.2%.
With `CCOC(=O)c1csc(NNC=O)n1` the figure was 6.73%.
To `Clc1ncc(Cn2cccn2)s1` belongs 10.5%; to `CCOc1ccccc1N1CCN(C(=O)c2c(-c3ccccc3Cl)noc2C)CC1`, 2.42%.
As to `CCCCn1c(=O)n(Cc2cccc(F)c2)c(=O)c2c1ncn2Cc1ccco1`, the “hERG current change (%, negative = inhibition) at 10uM” value was -14.7%.
With `O=C(CCc1nc(-c2ccccc2Cl)no1)NC1CCCCC1` the figure was 10.6%; with `CCOc1ccc(N2CC(C(=O)NCCCN3CCOCC3)CC2=O)cc1` (centres unmarked), -5.47%.
With `CCn1cc(C(=O)Nc2ccc(F)c(F)c2)cn1` the figure was 7.43%; with `c1ccc2c(c1)CCN(Cc1nnnn1Cc1ccc3c(c1)OCO3)C2`, -3.1%.
With `CCOCCCN1CN(Cc2ccco2)CNC1=S` the figure was 7.86%; with `O=C(CCS(=O)(=O)c1cccc2nonc12)N1CCN(c2ccc(F)cc2)CC1`, -60.8%; with `Cc1ccc(S(=O)(=O)NCCC(=O)OCc2ccc([N+](=O)[O-])cc2)cc1C`, -42.3%.
Turning to `Cn1c(=O)[nH]c(=O)c2c1nc(N1CCCCC1)n2CC(O)COc1ccc([N+](=O)[O-])cc1` (centres unmarked), the “hERG current change (%, negative = inhibition) at 10uM” value was -69.8%.
For `Cc1ccc(C)c(S(=O)(=O)N2CCN(C(=O)c3ccc(-n4cncn4)c([N+](=O)[O-])c3)CC2)c1`, the “hERG current change (%, negative = inhibition) at 10uM” value was -72.1%.
In the case of `Cc1ccc(-n2c(=O)[nH]c3c(C(N)=O)nc(C(C)C)nc32)cc1`, the “hERG current change (%, negative = inhibition) at 10uM” value is given as 15.1%.
As to `Nc1ccc2c(c1)-c1ccccc1S(=O)(=O)N2`, the “hERG current change (%, negative = inhibition) at 10uM” value was 11.1%.
`O=C(O)c1cccc(Nc2ncnc3ccccc23)c1`: the “hERG current change (%, negative = inhibition) at 10uM” value is reported as 17.3%.
To `CCCCSCCCNC(=O)CCCN1C(=O)c2ccccc2Sc2ncccc21` belongs -27.6%; to `CCCN1Cc2cccc(C(=O)NC(CC(=O)OCC)c3ccc(OC(C)C)cc3)c2C1=O` (centres unmarked), -37.6%.
With `CCC(Oc1ccccc1)C(=O)Nc1nnc(S(=O)(=O)N2CCCCC2)s1` (centres unmarked) the figure was 12.8%; with `CN(CC(=O)Nc1ccccc1Cl)C(=O)COC(=O)Cc1ccc(F)cc1`, 1.33%.
With `C(=N\Nc1nc(-c2ccccc2)cs1)/c1cccnc1` the figure was -59.5%.
Regarding `Cc1ccsc1C(=O)C1CCCN(Cc2ccc(-n3cccn3)cc2)C1` (centres unmarked), the “hERG current change (%, negative = inhibition) at 10uM” value was -67.7%.
To `Cc1ccc(C(=O)N2CCN(c3ncccn3)CC2)o1` belongs 13.4%; to `O=C(c1ccco1)N(Cc1cccc(Cl)c1)C1CCS(=O)(=O)C1` (centres unmarked), -59%.
With `CCc1ccc(-n2c(SCc3c(C)noc3C)nnc2-c2ccncc2)cc1` the figure was -36.6%.
To `N#CC1=C(SCC(=O)Nc2cccc3cccnc23)NC(=O)C(C#N)C12CCCCC2` (centres unmarked) belongs -20.7%; to `O=C(c1ccc(Cl)cc1)c1ccc(OCC(=O)N2CCOCC2)cc1`, -40.8%; to `Cc1sc2ncnc(N3CCCCC3C)c2c1C` (centres unmarked), -13.6%.
Take `CCOC(=O)c1oc2ccccc2c1CN1CCN(C(=O)c2ccccc2)CC1`: the “hERG current change (%, negative = inhibition) at 10uM” value is -41.7%.
With `O=C(CO/N=C/c1ccc(OC(F)F)cc1)NCc1ccco1` the figure was -51.8%; with `Cc1ccc(OCCN2CCN(c3nc(NCc4ccco4)c4ccccc4n3)CC2)cc1`, -62.6%.
To `CN(C)CCNC(=O)CN1C(=O)CSc2ccc(S(=O)(=O)N3CCCCC3)cc21` belongs 12.5%; to `Cc1cc(Cl)c(OCCOCCN2CCC(C)CC2)c(Br)c1.O=C(O)C(=O)O`, -57.6%; to `Cc1ccc(OCc2cc(C(=O)NCC(C)(C)N3CCOCC3)no2)cc1C`, -45.8%.
Regarding `O=c1c2ccccc2oc2ccc(NCCCN3CCOCC3)cc12`, the “hERG current change (%, negative = inhibition) at 10uM” value stood at -41.9%.
On to `O=C(NCCN1CCOCC1)c1cccc(S(=O)(=O)N2CCCC2)c1`, for which the “hERG current change (%, negative = inhibition) at 10uM” value is recorded as 6.43%.
Regarding `CCOC(=O)Cc1csc(NC(=O)CN2CCOCC2)n1`, the “hERG current change (%, negative = inhibition) at 10uM” value was found to be 14.1%.
As to `CNC(=O)c1cc2cc(OC)ccc2n1CCN(C)C`, the “hERG current change (%, negative = inhibition) at 10uM” value amounted to -11.6%.
With `COc1cc(NC(=S)NCCc2c[nH]c3ccccc23)c(OC)cc1Cl` the figure was 10.1%; with `Cc1cc(N2CCOCC2)nc2ccc(NC(=S)NCc3ccc4c(c3)OCO4)cc12`, -68.5%.
With `CCOc1cc(C(=O)OC(C)C(=O)Nc2ccc(S(N)(=O)=O)cc2)ccc1OCC(=O)N1CCOCC1` (centres unmarked) the figure was -5.65%; with `COc1ccc(N2CCN(CCCNC(=O)C3CCCN(S(=O)(=O)c4c(C)n[nH]c4C)C3)CC2)cc1` (centres unmarked), 8.03%.
With `Nc1nnnn1/N=C\c1ccc(Cl)c([N+](=O)[O-])c1` the figure was 3.26%; with `C=CC[N+]1(CC#Cc2ccccc2)CCCC1.[Br-]`, 18.4%; with `Cc1cc(C)c2[nH]c(O)c(N=NC3=NC(=O)CS3)c2c1`, -19.6%.
On to `CCc1ccccc1NC(=O)C1CCCN1S(=O)(=O)c1ccc(-c2ccc(=O)[nH]n2)s1` (centres unmarked), for which the “hERG current change (%, negative = inhibition) at 10uM” value is -54.7%.
With `COc1ccccc1C(CNC(=O)c1cccc(S(=O)(=O)Nc2ccc(C)cc2)c1)N1CCCC1` (centres unmarked) the figure was -29.8%; with `CCN1CCN(c2ccc(S(=O)(=O)N3CCCCC3)cc2NC(=O)c2cc3ccccc3o2)CC1`, -53.7%; with `CCOC(=O)C1=C(C)NC(=O)NC1c1ccc(OC(=O)c2ccco2)cc1` (centres unmarked), -2.08%.
To `CCCCCc1cc(=O)oc2c(C(CCN3CCN(c4ccccc4)CC3)c3ccc4c(c3)OCO4)c(OC)cc(OC)c12` (centres unmarked) belongs 18.7%; to `COc1ccccc1C(c1nnnn1C(C)(C)C)N1CCN(C(=O)c2ccco2)CC1` (centres unmarked), -53.9%; to `CCOC(=O)CNC(=O)CSc1ccc(-c2nc3ccccc3[nH]2)cn1`, -6.35%.
To `Cc1cccc(N2CCN(C(=O)COc3ccc4c(C)cc(=O)oc4c3C)CC2)c1C` belongs 13.6%.
As for `O=C(CSc1nc(-c2ccccc2)cs1)NCc1ccco1`, the “hERG current change (%, negative = inhibition) at 10uM” value was -14.9%.
To `CC1CCCN(CCOCCOc2ccc(Br)cc2Cl)C1.O=C(O)C(=O)O` (centres unmarked) belongs -71%; to `O=C(CSc1nnc(-c2ccccn2)n1-c1ccccc1)Nc1ccc2c(c1)OCO2`, 1.81%.
On to `CCC1(c2ccccc2)NC(=O)N(CC(=O)Nc2ccc3c(c2)OCO3)C1=O` (centres unmarked), for which the “hERG current change (%, negative = inhibition) at 10uM” value is -6.09%.
To `Cc1ccc(S(=O)(=O)/N=C/N(C)C)cc1` belongs 0.768%; to `CCCCc1ccc(N=N/C(C(=O)Nc2ccccc2OC)=C(/C)O)cc1`, -8.51%.
To `Cc1ccccc1NC(=O)/C(=C\c1cccs1)NC(=O)c1ccco1` belongs -7.17%; to `COc1ccc(C)cc1S(=O)(=O)N1CCN(S(=O)(=O)c2cc(C)ccc2OC)CC1`, -1.43%.
As for `COc1cc(C(=O)NCc2nnc(SCC(=O)NCc3ccccc3)o2)cc(OC)c1OC`, the “hERG current change (%, negative = inhibition) at 10uM” value is 17.6%.
With `CCOc1ccc(CSC(=N)N)cc1[N+](=O)[O-].Cl` the figure was -65.5%; with `Brc1ccc(C2C3=C(Nc4ncnn42)c2ccccc2OC3c2ccncc2)cc1` (centres unmarked), -32%.
Consider `COc1ccc(/C=C/c2cc(C(F)(F)F)[nH]c(=O)n2)cc1OC`, for which the “hERG current change (%, negative = inhibition) at 10uM” value is on record as -6.91%.

For the origin of these results see paper PMC4336329 (PLoS ONE, 2015).
